# Measured values reported in PubChem BioAssay (NCATS).
# Values joined by “and” are separate entries in the source; they are usually repeats but may differ in a detail not shown here. Equal values may be shown once. Results filed as inconclusive are left out. Where a call stands in place of a potency, no number is given. Active and inactive are the calls of the source. Unless noted, calls come from the whole dose curve; as a rule, active = well fitted curve in the direction sought with a large enough effect; inconclusive = small, poorly fitted or top-dose-only effect, or another doubt; inactive = no such curve, though single readings can be large; an effect the other way counts as inactive or inconclusive.
# Assays:
# [1] = qHTS Assay for Lipid Storage Modulators (AID 1519; calls by dose curve); details: Drosophila S3 cells, BODIPY lipid droplet/cell ratio, laser cytometry, cells loaded with oleic acid
# Method in brief: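 Cells seeded at 5,000 per well were treated with compounds over a concentration series and loaded with oleic acid (400 uM, as added). Lipid droplet fluorescence (488 nm excitation, 500-530 nm channel) was read by laser-scanning cytometry and normalized to 20 uM Triacsin C.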
# [2] = biological target: DNA repair nuclease/redox regulator APEX1 (Homo sapiens) (UniProt P27695); assay: qHTS Validation Assay for Inhibitors of the Human Apurinic/apyrimidinic Endonuclease 1 (APE1) (AID 1705;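 note: TAMRA fluorescence gain over two minutes as APE1 cuts a quenched THF abasic duplex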); details: purified APE1 endonuclease activity, fluorescence, titration; series mostly up to 57.1 µM
# Sequence of DNA repair nuclease/redox regulator APEX1 (Homo sapiens) (P27695 whole entry, looked up): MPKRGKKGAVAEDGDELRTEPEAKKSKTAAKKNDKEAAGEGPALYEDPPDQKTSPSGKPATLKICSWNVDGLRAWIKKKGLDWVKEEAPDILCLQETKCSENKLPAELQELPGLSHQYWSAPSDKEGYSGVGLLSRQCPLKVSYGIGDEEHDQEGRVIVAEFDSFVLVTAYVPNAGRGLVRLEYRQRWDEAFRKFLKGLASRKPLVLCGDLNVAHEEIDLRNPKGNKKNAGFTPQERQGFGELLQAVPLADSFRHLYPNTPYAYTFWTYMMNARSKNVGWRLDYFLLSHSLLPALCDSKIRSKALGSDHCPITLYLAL
# Method in brief: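 qHTS, 1536-well. APE1 + cpd 15 min RT → 50 nM TAMRA/BHQ-2 THF-abasic dsDNA substrate → kinetic fluorescence, 3 reads/60 s; delta(read3−read1) = reaction progress. No-enzyme buffer = negative control.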
# [3] = biological target: Endonuclease 4 (Escherichia coli (strain K12)) (UniProt P0A6C1); assay: Counterscreen for APE1 Inhibitors: qHTS Validation Assay for Inhibitors of Endonuclease IV (AID 1708); details: E. coli endonuclease IV, DNA cleavage fluorescence; series mostly up to 57.1 µM
# Method in brief: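 qHTS concentration-response format; LOPAC1280 tested under APE1-screen conditions. 2 nM enzyme, 15 min compound preincubation at RT, then 50 nM TAMRA/BHQ-2 abasic substrate; kinetic fluorescence read, three reads at 60 s intervals.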
# [4] = qHTS for differential inhibitors of proliferation of Plasmodium falciparum line 7G8 (AID 1815); details: Plasmodium falciparum 7G8 proliferation inhibition; series mostly up to 28.7 µM;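 note: parasite growth measured after three days of incubation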; note: potency is the fitted concentration of half-maximal effect
# [5] = qHTS for differential inhibitors of proliferation of Plasmodium falciparum line GB4 (AID 1816); details: Potency: Plasmodium falciparum GB4 proliferation inhibition; series mostly up to 28.7 µM;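 note: parasite growth measured after 72 h incubation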; note: potency is the fitted concentration of half-maximal effect
# [6] = qHTS for differential inhibitors of proliferation of Plasmodium falciparum line 3D7 (AID 1876); note: potency is the fitted concentration of half-maximal effect; details: P. falciparum 3D7 proliferation inhibition; series mostly up to 28.7 µM
# [7] = qHTS for differential inhibitors of proliferation of Plasmodium falciparum line D10 (AID 1877); details: series mostly up to 28.7 µM;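 note: parasites grown with compound for 72 h before DNA staining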; note: potency is the fitted concentration of half-maximal effect
# [8] = qHTS for differential inhibitors of proliferation of Plasmodium falciparum line Dd2 (AID 1882); details: Potency: Plasmodium falciparum Dd2 proliferation inhibition; series mostly up to 28.7 µM; note: nearly all actives have a fitted effect of over 65% in size; note: potency is the fitted concentration of half-maximal effect
# Method in brief: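 Dd2-infected erythrocytes (0.3% parasitemia, 2.5% hematocrit final) incubated with compound 72 h at 37 C, 5% CO2; lysed with saponin/Triton buffer containing SYBR Green I, incubated overnight in the dark, then read by fluorescence (485/535 nm). Normalized to 0.29 uM artemisinin and DMSO.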
# [9] = qHTS for differential inhibitors of proliferation of Plasmodium falciparum line W2 (AID 1883); details: Potency: Plasmodium falciparum W2 proliferation inhibition; series mostly up to 28.7 µM;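 note: parasites grown with compound for 72 h before lysis and staining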; note: potency is the fitted concentration of half-maximal effect
# [10] = Counterscreen for APE1 Inhibitors: Fluorescent Dye Displacement Validation Assay (AID 1707); details: fluorescent dye displacement from DNA; series mostly up to 57.1 µM
# Method in brief: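 Assay buffer: Tris-HCl pH7.5 with 50mM NaCl, 2 mM MgCl2, 0.01% Tween-20. Dye 250 nM, duplex 50 nM final. Readout: decrease in ThO endpoint fluorescence, 480 nm excitation, 540 nm emission.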
# [11] = measured here: cell count channel max response
# [12] = measured here: lipid channel max response
SMILES,"activity change, negative = inhibition ([1]; at 25.7 µM (top of the series))","activity change, negative = inhibition ([1]; at 57.5 µM (top of the series))","max response [1, 11]","max response [1, 12]",Potency [2],Potency [3],Potency [4],Potency [5],Potency [6],Potency [7],Potency [8],Potency [9],outcome [10]
Cc1ccc(Cl)c(Nc2ccccc2C(=O)O)c1Cl,-1.03% (inactive),12.3% (inactive) and -1.87% (inactive),-11.2% and 0.124% and -35.9%,-11.6% and 13.1% and -37%,inactive,inactive,inactive,inactive,inactive,inactive,inactive,inactive,–
Cc1ccc(/C(=C\CN2CCCC2)c2ccccn2)cc1,–,3.64% (inactive) and 0.151% (inactive),7.98% and 15.3%,14.1% and 15.5%,inactive,inactive,–,–,–,–,–,–,inactive
COc1cc(Cc2cnc(N)nc2N)cc(OC)c1OC,-1.74% (inactive),–,-1.95%,-5.27%,inactive,inactive,–,–,–,–,–,–,inactive
CCCCNc1ccc(C(=O)OCCN(C)C)cc1,3.23% (inactive),14.3% (inactive),-0.19% and 24.9%,3.57% and 43.3%,inactive,–,inactive,–,–,–,inactive,inactive,inactive
FC(F)(F)c1ccccc1-n1ccnc1,–,7.35% (inactive),11%,25.3%,inactive,inactive,inactive,inactive,inactive,inactive,inactive,–,inactive
CCCOc1ccccc1-c1nc2n[nH]nc2c(=O)[nH]1,-0.67% (inactive),9.88% (inactive) and -1.66% (inactive),4.38% and 27.6% and 39.3%,5.08% and 45.2% and 35.5%,inactive,–,–,–,–,inactive,inactive,–,inactive
O=C(CCNNC(=O)c1ccncc1)NCc1ccccc1,-0.0465% (inactive),1.21% (inactive),-2.07% and 1.8%,0.496% and 1.66%,inactive,–,–,–,–,–,inactive,–,inactive
CC(C)(Oc1ccc(CCNC(=O)c2ccc(Cl)cc2)cc1)C(=O)O,-0.881% (inactive),–,-0.576%,-0.58%,–,–,–,–,–,–,–,–,–
O=C(O)CN(CCN(CC(=O)O)CC(=O)O)CCN(CC(=O)O)CC(=O)O,-4.98% (inactive),0.152% (inactive),-17.8% and 39.9%,-19.2% and 38.7%,inactive,–,–,–,inactive,inactive,inactive,inactive,–
CCN(CC)CC(=O)Nc1c(C)cccc1C,0.593% (inactive),2.9% (inactive),-1.17% and 18.4%,2.13% and 21.4%,inactive,–,inactive,–,inactive,inactive,inactive,14.1 µM (active),–
CCCCNC(=O)NS(=O)(=O)c1ccc(C)cc1,0.284% (inactive),5.43% (inactive) and -0.0777% (inactive),-2.87% and 13.1% and 19.7%,-2.83% and 21.8% and 21.4%,inactive,inactive,–,inactive,inactive,inactive,inactive,inactive,–
CCn1nc(C(=O)O)c(=O)c2cc3c(cc21)OCO3,1.1% (inactive),13.5% (inactive),-2.39% and 18.6%,0.268% and 42.8%,inactive,inactive,–,–,–,–,–,–,–
CN(C)CCCN1c2ccccc2Sc2ccccc21,0.5% (inactive),7.75% (inactive) and 0.211% (inactive),-16.2% and -4.1% and -25%,-14.8% and 2.83% and -21.3%,inactive,inactive,11.2 µM (active),10 µM (active),–,–,–,0.794 µM (active),inactive
CC(=O)Nc1nnc(S(N)(=O)=O)s1,-1.69% (inactive),-0.868% (inactive),6.43% and 19.5%,5.21% and 17%,inactive,inactive,inactive,inactive,inactive,inactive,inactive,inactive,inactive
CCO/C([O-])=N/c1c[n+](N2CCOCC2)no1,-2.6% (inactive),9.19% (inactive) and 0.351% (inactive),-1.78% and -5.37% and -2.1%,-4.32% and 6.3% and -2.43%,inactive,–,inactive,inactive,inactive,inactive,inactive,inactive,–
CN1CCN(C2=Nc3ccccc3Oc3ccc(Cl)cc32)CC1,-4.84% (inactive),10% (inactive) and 2.23% (inactive),14.9% and 0.863% and -23%,7.38% and 8.12% and -19.5%,inactive,inactive,7.08 µM (active),11.2 µM (active),12.6 µM (active),11.2 µM (active),–,5.01 µM (active),inactive
CN(C)CCCN1c2ccccc2Sc2ccc(C(F)(F)F)cc21,-1.52% (inactive),3.48% (inactive),-5.7% and 9.08%,-9.54% and 14.3%,inactive,inactive,8.91 µM (active),11.2 µM (active),–,11.2 µM (active),11.2 µM (active),7.08 µM (active),–
NCCCNCCSP(=O)(O)O,–,2.83% (inactive),11.3%,15.5%,inactive,inactive,inactive,inactive,inactive,inactive,inactive,inactive,inactive

SMILES,"activity change, negative = inhibition ([1]; at 25.7 µM (top of the series))","activity change, negative = inhibition ([1]; at 57.5 µM (top of the series))","max response [1, 11]","max response [1, 12]",Potency [2],Potency [3],Potency [4],Potency [5],Potency [6],Potency [7],Potency [8],Potency [9],outcome [10]
CN(C)CCOC(=O)COc1ccc(Cl)cc1,0.143% (inactive),11.6% (inactive) and 1.09% (inactive),1.9% and 22.5% and -10.8%,1.25% and 39.9% and -9.35%,inactive,–,inactive,–,inactive,–,inactive,inactive,–
CC(C)NNC(=O)c1ccncc1,-0.171% (inactive),6.45% (inactive) and -0.103% (inactive),4.18% and 16.8% and -20.6%,1.65% and 27.2% and -21.8%,inactive,inactive,inactive,inactive,inactive,inactive,inactive,inactive,–
CCN(CC)CCNC(=O)c1cc(S(C)(=O)=O)ccc1OC,-2.02% (inactive),7.41% (inactive) and 1.69% (inactive),-4.82% and 19.9% and -18.4%,-8.3% and 33.5% and -17.4%,inactive,–,inactive,inactive,inactive,inactive,inactive,inactive,inactive
CN/C(=C\[N+](=O)[O-])NCCSCc1ccc(CN(C)C)o1,-0.0815% (inactive),4.77% (inactive) and 9.42% (inactive),4.03% and -18.5% and 18.2%,2.82% and -19.9% and 33.3%,inactive,inactive,–,–,–,–,–,–,–
NC(N)=NC(=O)Cc1c(Cl)cccc1Cl,-2.29% (inactive),1.08% (inactive),-10.4% and 9.91%,-13.2% and 12.7%,inactive,inactive,3.98 µM (active),3.98 µM (active),2.82 µM (active),–,inactive,3.16 µM (active),inactive
CC(=O)OC(C)C[N+](C)(C)C (centres undefined),–,7.3% (inactive),18.4%,29.3%,inactive,inactive,inactive,inactive,inactive,inactive,inactive,inactive,inactive
CCCC(C(=O)OCCN(CC)CC)(c1ccccc1)c1ccccc1,-1.67% (inactive),-2.92% (inactive) and 2.44% (inactive),-3.68% and -8.12% and 19.2%,-5.52% and -10.9% and 21.5%,inactive,inactive,1.78 µM (active),3.16 µM (active),2.24 µM (active),3.16 µM (active),7.08 µM (active),1.78 µM (active),inactive
CC1=NS(=O)(=O)c2cc(Cl)ccc2N1,4.02% (inactive),14.6% (inactive),8.52% and 9.84%,14.7% and 27.6%,inactive,inactive,inactive,inactive,inactive,inactive,inactive,inactive,inactive
CC[N+](C)(C)c1cccc(O)c1,1% (inactive),8.9% (inactive) and 0.601% (inactive),22.3% and 9.17% and -28.2%,23.6% and 20.6% and -27.6%,inactive,inactive,inactive,inactive,–,–,inactive,inactive,inactive
CCCCNc1c(C(=O)OCC)c(C)nc2c1cnn2CC,-0.42% (inactive),-16.8% (inactive),-19.5% and -31.7%,-18.5% and -43.9%,inactive,inactive,7.94 µM (active),12.6 µM (active),12.6 µM (active),14.1 µM (active),–,11.2 µM (active),–
CN(C)CCN(Cc1cccs1)c1ccccn1,0.542% (inactive),3.3% (inactive),2.28% and 15.7%,3.57% and 22%,inactive,inactive,–,5.62 µM (active),inactive,inactive,7.08 µM (active),3.16 µM (active),inactive
c1cnc(N2CCN(Cc3ccc4c(c3)OCO4)CC2)nc1,3.16% (inactive),2.74% (inactive),-1.42% and -12.3%,3.03% and -8.1%,inactive,inactive,inactive,–,inactive,inactive,inactive,–,inactive
Cc1ccc(S(=O)(=O)NC(=O)NN2CCCCCC2)cc1,0.497% (inactive),9.8% (inactive),0.635% and 17.7%,2.19% and 33.1%,inactive,–,inactive,inactive,inactive,inactive,inactive,inactive,inactive
CCOC(=O)C1=C(C)NC(C)=C(C(=O)OC)C1c1cccc([N+](=O)[O-])c1 (centres undefined),–,1.63% (inactive),-3.59%,-4.4%,inactive,inactive,11.2 µM (active),12.6 µM (active),8.91 µM (active),12.6 µM (active),–,6.31 µM (active),inactive
CCCCCN(CCCCC)C(=O)C(CCC(=O)O)NC(=O)c1ccc(Cl)c(Cl)c1 (centres undefined),–,2.8% (inactive),-5.79%,-4.23%,inactive,inactive,inactive,inactive,inactive,inactive,inactive,inactive,inactive
CC(C)COCC(CN(Cc1ccccc1)c1ccccc1)N1CCCC1 (centres undefined),–,2.08% (inactive),20%,26.2%,inactive,inactive,inactive,inactive,inactive,inactive,inactive,–,–
c1cc(CN2CCCCC2)cc(OCCCNc2nc3ccccc3s2)c1,–,-4.93% (inactive),18.9%,13%,inactive,–,7.08 µM (active),6.31 µM (active),2.51 µM (active),8.91 µM (active),7.08 µM (active),2.51 µM (active),inactive
NC/C=C/C(=O)O,–,6.98% (inactive),5.6%,13.9%,inactive,inactive,inactive,inactive,inactive,inactive,inactive,inactive,inactive
